Laboratory results reported in PubChem BioAssay (NCI).
This is part of a sample that, as a whole, favours compounds with a hit. Of some 83,000 tested, about 20% had one in any assay.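 Values shown are percent growth following 48 h exposure of cells in 96-well plates to a single concentration of compound; below 10 was considered active.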 Values without a mark were called inactive. Calls of active or inactive are those of the source.

What was measured:
Experiment in all cases: NCI-60 one-dose screen, 48 h (100 = growth as untreated, 0 = no growth, -100 = all killed)
Settings in all cases: 10 µM unless noted
[1] = tested on: HCT-15 colon
[2] = tested on: HT29 colon
[3] = tested on: SNB-75 CNS
[4] = tested on: SNB-19 CNS
[5] = tested on: U251 CNS
[6] = tested on: PC-3 prostate
[7] = tested on: SK-MEL-5 melanoma
[8] = tested on: UACC-62 melanoma
[9] = tested on: LOX IMVI melanoma
[10] = tested on: SK-MEL-28 melanoma

SMILES	growth [1]	growth [2]	growth [3]	growth [4]	growth [5]	growth [6]	growth [7]	growth [8]	growth [9]	growth [10]
CC1=C(C(=O)OC(C)C)C(c2ccc3c(c2)OCO3)NC(=S)N1 (stereo not given)	100%	103%	95.2%	95.4%	102%	86%	98.5%	85.2%	97.3%	106%
CN(C)CCNc1nc2c3cc(Cl)ccc3nn2c2ccccc12	41.2%	21.4%	83.5%	41.8%	49.5%	46.8%	56.1%	73.6%	25.9%	96.3%
CCc1ccc(C(=O)/C=C/C23c4ccccc4C(c4ccccc42)C2C(=O)NC(=O)C23)cc1 (stereo not given)	-10.3% (active)	1.59% (active)	26.3%	12%	-25% (active)	13.3%	10%	-6.86% (active)	-68.7% (active)	-23.7% (active)
Cc1ccc(-n2c(=S)[nH]c3sc4c(c3c2=O)CCC(=O)C4)cc1	25%	55.9%	28.1%	30.9%	36.7%	41%	26.7%	10.3%	36.3%	53%
Cc1cccc(Cl)c1NC(=O)c1ccc2nc(NC(=O)NCCN(C)C)sc2c1	99.3%	80.1%	23.7%	105%	80.4%	62.2%	67.3%	97.3%	91.5%	87.6%
O=C1c2cccnc2C(=O)c2c1c(C(=O)NCCn1ccnc1)c1ccccn21	30.3%	7.18% (active)	37.3%	30.8%	13%	8.68% (active)	-97% (active)	-24.5% (active)	6.67% (active)	68.4%
CCc1n(Cc2ccc3ccccc3c2)cc[n+]1Cc1ccc2ccccc2c1	70.1%	-32.2% (active)	-5.96% (active)	5.41% (active)	4.23% (active)	2.65% (active)	-93.3% (active)	-43.1% (active)	1.9% (active)	2.03% (active)
CN[C@]12CC3(C=CC(=O)C=C3)O[C@@]1(Cc1ccc(OC)cc1)N(C)C(=O)N2	4.25% (active)	7.83% (active)	37.8%	64.4%	10.9%	27.6%	43%	-43% (active)	-50% (active)	18.1%
Cc1ccc(-c2nn(-c3ccccc3)cc2C=C2C(=O)ON=C2C(C)C)cc1	63%	44.5%	70.3%	78.4%	52.4%	63.5%	87.1%	75.8%	2% (active)	88.7%
CS(=O)(=O)c1cccc(-c2c(-c3cccc(OS(N)(=O)=O)c3)nc3sccn23)c1	104%	107%	70.8%	97.5%	100%	106%	96.6%	94%	95.6%	112%
CCS/C(Nc1ccccc1)=C(\C#N)C(=O)N/N=C/c1ccc(Cl)cc1Cl	19.9%	9.53% (active)	-6.89% (active)	19.6%	19.1%	31.5%	12.4%	26.6%	34.4%	60.5%
COC(=O)c1cc(-c2ccc(OC)cc2)[nH]c1N/N=C/c1c(Cl)cccc1Cl	16.4%	-56.5% (active)	-10.6% (active)	19.1%	7.09% (active)	16.2%	-2.73% (active)	21.3%	24.2%	34%
Cc1nnc(NC(=O)c2nc(S(=O)(=O)Cc3ccc(F)cc3)ncc2Cl)s1	11.1%	23.8%	79.3%	92.8%	62.2%	71.4%	98.9%	19.8%	13.6%	50.5%
O=C(CI)NC1Oc2ccccc2-c2oc(=O)c(-c3ccccc3)cc21 (stereo not given)	-83% (active)	-55% (active)	-20.9% (active)	80.8%	-48.6% (active)	-72.8% (active)	85.5%	-22.8% (active)	-82.8% (active)	46.3%
O=C(Cn1cc(CN2CCCCCC2)nn1)Nc1ccc2c(ccn2Cc2ccccc2)c1	93.3%	70.5%	76.1%	98.8%	80.8%	82.2%	87%	96.9%	98.2%	99.9%
CCOC(=O)C#Cc1c(C(=O)OCC)nnn1[C@@H]1O[C@H](CO)[C@H]2OC3(CCCCC3)O[C@H]21	-38.8% (active)	7.93% (active)	73.1%	96%	104%	86.7%	96.2%	91.6%	20.1%	101%
O=C1N[C@@H]2NC(=[N+]3CCOCC3)N[C@@H]2N1	104%	110%	94.5%	96%	97.2%	106%	101%	90.1%	98.3%	101%
COC(=O)c1c2c(c[n+]([O-])c1C)C(=O)C(NCc1ccccc1)=CC2=O	-60.1% (active)	-0.488% (active)	-97.9% (active)	-23.8% (active)	-57.4% (active)	-11.1% (active)	-97% (active)	-78.5% (active)	-30.1% (active)	-29.3% (active)
Fc1cc2c(cc1Cl)N(c1ncnc3ccc(-c4cnc5[nH]ncc5c4)cc13)CC2	58.8%	56.3%	19.7%	69.4%	76.6%	53.9%	85.2%	58.1%	47.2%	83.4%
CCn1c(=S)sc2c(Nc3ccc(F)cc3)nc(-c3cccnc3)nc21	88.2%	41.6%	13.7%	78.9%	34.3%	56%	87.7%	56.7%	69.5%	86.2%
Cc1cnc(C(=O)NNc2nc3sc4c(c3c(=O)n2C)C(C)CCC4)cn1 (stereo not given)	15.9%	-2.88% (active)	1.63% (active)	-14.8% (active)	-33.3% (active)	8.78% (active)	-53.8% (active)	-20.8% (active)	-17.5% (active)	8.43% (active)
O=c1oc2c(cnc3ccccc32)cc1-c1ccsc1	107%	113%	89%	94.6%	93.3%	90.5%	96.8%	94.8%	99.3%	106%
O=C(CSc1nc2sc3c(c2c(=O)n1-c1ccccc1)CCCCC3)N/N=C/c1ccc(F)cc1	48.6%	26.2%	-65.4% (active)	47.4%	6.96% (active)	45.8%	50.7%	83.5%	37.1%	48.9%
CCOC(=O)c1c2c(n3ccc(C)cc13)C(=O)c1ccccc1C2=O	85.2%	87.8%	100%	98.4%	92.8%	78%	82.1%	92.6%	94%	111%
CC(C)NC1CCC(Nc2ccnc3cc(Cl)ccc23)CC1 (stereo not given)	99.1%	77.5%	83.7%	109%	87.7%	78.6%	90.8%	97.3%	86.6%	101%
COc1ccc2[nH]cc(C(c3cc(F)cc(F)c3)c3c[nH]c4ccc(OC)cc34)c2c1	65.2%	81.5%	85.9%	82.9%	86.8%	50.2%	91.7%	85.5%	67.3%	105%
C[C@H](NC(=O)[C@@H](C)N)[C@H](Oc1ccc2c(cnn2-c2ccc(F)cc2)c1)c1ccc2c(c1)OCCO2	34%	2.47% (active)	61.6%	65.9%	34.7%	44%	-70% (active)	-22.3% (active)	-67.3% (active)	-66.7% (active)
